Measurements reported in PubChem BioAssay (Tox21).
Values joined by “and” are separate entries in the source; they are usually repeats but may differ in a detail not shown here. Identical values can stand only once. Results filed as inconclusive are left out. Entries that show only a call come without a potency. Where a structure was tested more than once in an assay, its records may differ in their call. Active and inactive are the calls of the source. Unless noted, the call rests on the fitted dose curve; in most records, active means well fitted curve in the direction sought with a large enough effect in the repeat runs; inconclusive means weak or mixed curves; inactive means no such curve, though single readings can be large; an effect the other way counts as inactive or inconclusive.

Legend:
[1] = qHTS assay to identify small molecule antagonists of the estrogen related receptor (ERR) signaling pathway from Tox21 library - cell viability counter screen (AID 1224834); further: nearly all actives have a fitted effect of over 30% in size; further: potency means the concentration at half of the fitted maximal effect
Procedure, shortened: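 ERR reporter cells were plated 6 h before compound addition, then exposed to test compounds in DMSO for 17.5 h at 37 C. Viability was read as CellTiter-Fluor fluorescence after a 30-minute incubation at 37 C.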

[2] = qHTS assay to identify small molecule agonists of the constitutive androstane receptor (CAR) signaling pathway - cell viability counter screen (AID 1224836); further: nearly all actives have a fitted effect of over 45% in size
Procedure, shortened: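 23 h treatment, 37 C, 5% CO2. Cell line: HepG2 stably expressing hCAR with a CYP2B6-2.2kb construct. Co-treatment: PK11195, 0.75 uM final. Read-out: CellTiter-Fluor fluorescence intensity.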

[3] = qHTS assay to identify small molecule antagonists of the constitutive androstane receptor (CAR) signaling pathway - cell viability counter screen (AID 1224837); further: nearly all actives have a fitted effect of over 45% in size; further: potency means the concentration at half of the fitted maximal effect
Procedure, shortened: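 HepG2 cells stably expressing hCAR and a CYP2B6-2.2kb reporter were plated and pre-incubated 4 hr at 37 C/5% CO2, then given compounds at 15 concentrations plus 50 nM CITCO (final). After 23 hr, viability was read by CellTiter-Fluor fluorescence.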

[4] = target: Nuclear receptor subfamily 1 group I member 3 (Homo sapiens) (UniProt Q14994); assay: qHTS assay to identify small molecule antagonists of the constitutive androstane receptor (CAR) signaling pathway (AID 1224838); further: nearly all actives have a fitted effect of over 40% in size
Chain of Nuclear receptor subfamily 1 group I member 3 (Homo sapiens) (Q14994 whole entry, looked up): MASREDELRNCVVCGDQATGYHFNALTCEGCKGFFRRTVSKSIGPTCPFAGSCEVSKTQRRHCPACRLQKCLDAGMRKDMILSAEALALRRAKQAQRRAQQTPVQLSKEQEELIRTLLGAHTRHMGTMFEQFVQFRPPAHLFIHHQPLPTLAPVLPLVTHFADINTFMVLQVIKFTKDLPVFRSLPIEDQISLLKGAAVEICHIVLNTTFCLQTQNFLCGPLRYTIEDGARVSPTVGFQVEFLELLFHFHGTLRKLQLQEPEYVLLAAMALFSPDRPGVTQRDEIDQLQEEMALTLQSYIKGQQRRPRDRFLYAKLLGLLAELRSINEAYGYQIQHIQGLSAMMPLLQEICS
Procedure, shortened: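 HepG2 cells stably co-transfected with hCAR and a CYP2B6-2.2kb luciferase reporter were seeded 4 h before compound addition at 15 concentrations. Cells were stimulated with 50 nM CITCO (final) for 24 h at 37 C; luciferase luminescence was then read.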

[5] = target: Nuclear receptor subfamily 1 group I member 3 (Homo sapiens) (UniProt Q14994); assay: qHTS assay to identify small molecule agonists of the constitutive androstane receptor (CAR) signaling pathway (AID 1224839); further: nearly all actives have a fitted effect of over 15% in size; further: potency means the concentration at half of the fitted maximal effect;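 on activation: HepG2 cells stably carrying human CAR and a CYP2B6 luciferase reporter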
Procedure, shortened: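 Compounds tested at 15 concentrations on HepG2 cells stably harbouring hCAR and CYP2B6-2.2kb reporter constructs, co-treated with PK11195 (0.75 uM final), 24 h at 37 C; luminescent reporter signal quantified.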

[6] = qHTS assay to identify small molecule antagonists of the estrogen related receptor signaling pathway with the pleiotropic PPARgamma coactivator (PGC) from Tox21 10K library - cell viability counter screen (AID 1224840; active means well fitted cell-killing curve with a large enough effect in the repeat runs, not every such curve was filed as active; further: nearly all actives have a fitted effect of over 40% in size; further: potency means the concentration at half of the fitted maximal effect)
Procedure, shortened: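 PGC/ERR cells were seeded at 2,000 cells/well and left 6 hours at 37 C/5% CO2 before pin-tool addition of compounds in DMSO. After 17.5 hours at 37 C, CellTiter-Fluor was added and fluorescence read 30 minutes later.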

[7] = target: Thyrotropin receptor (Homo sapiens) (UniProt P16473); assay: qHTS assay to identify small molecule agonists of the thyroid stimulating hormone receptor (TSHR) signaling pathway (AID 1224843; calls by dose curve; further: nearly all actives have a fitted effect of over 45% in size; further: potency means the concentration at half of the fitted maximal effect)
Chain of Thyrotropin receptor (Homo sapiens) (P16473 whole entry, looked up): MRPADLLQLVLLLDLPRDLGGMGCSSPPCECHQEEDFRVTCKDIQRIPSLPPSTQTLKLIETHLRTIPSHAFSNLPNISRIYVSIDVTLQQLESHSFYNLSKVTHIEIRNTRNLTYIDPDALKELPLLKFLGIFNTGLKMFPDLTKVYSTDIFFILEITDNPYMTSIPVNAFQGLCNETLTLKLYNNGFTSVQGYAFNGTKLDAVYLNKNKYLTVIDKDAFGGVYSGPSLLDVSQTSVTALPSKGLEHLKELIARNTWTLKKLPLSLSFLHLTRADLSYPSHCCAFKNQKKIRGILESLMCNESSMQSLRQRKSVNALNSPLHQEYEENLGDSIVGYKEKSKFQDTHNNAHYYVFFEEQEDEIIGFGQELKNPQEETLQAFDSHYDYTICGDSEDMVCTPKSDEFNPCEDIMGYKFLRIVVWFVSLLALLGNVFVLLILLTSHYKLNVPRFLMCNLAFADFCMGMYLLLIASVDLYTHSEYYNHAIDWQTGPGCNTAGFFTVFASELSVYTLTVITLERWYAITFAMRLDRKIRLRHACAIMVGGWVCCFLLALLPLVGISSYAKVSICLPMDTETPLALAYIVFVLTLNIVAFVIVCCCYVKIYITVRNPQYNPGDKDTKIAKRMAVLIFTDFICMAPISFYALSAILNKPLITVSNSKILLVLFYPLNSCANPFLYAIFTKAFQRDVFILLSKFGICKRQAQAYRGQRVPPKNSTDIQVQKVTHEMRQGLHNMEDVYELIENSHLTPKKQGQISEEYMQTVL
Procedure, shortened: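 Screening of the Tox21 10K collection used HEK293 cells engineered with TSHR at 800 cells per well. After a 30-min room-temperature compound exposure, HTRF cAMP reagents were added and fluorescence recorded 1 h later.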

[8] = qHTS assay to identify small molecule agonists of the hypoxia (HIF-1) signaling pathway - cell viability counter screen (AID 1224844; calls by dose curve; further: nearly all actives have a fitted effect of over 50% in size)
Procedure, shortened: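 HRE-bla ME-180 cells in medium with 0.5% dialyzed FBS were preincubated 5 hrs at 37C, exposed to compounds for 17 hrs, then viability was read as CellTiter-Glo luminescence after 30 min at room temperature, in the reporter wells.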

[9] = qHTS assay to identify small molecule agonists of H2AX (AID 1224845; active means well fitted activation curve with a large enough effect in the signal ratio in the repeat runs, not every such curve was filed as active; the % refers to the signal ratio)
Procedure, shortened: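 Phospho-H2AX Ser139 measured by HTRF (ex 320 nm; em 665 and 620 nm) after 24 hr antibody incubation. Compounds, 15 concentrations, 0.76% DMSO, were applied to CHO-K1 cells for 3hr at 37C before lysis.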

[10] = qHTS assay to identify small molecule agonists of the hypoxia (HIF-1) signaling pathway (AID 1224846; active means well fitted activation curve with a large enough effect in the signal ratio in the repeat runs, not every such curve was filed as active; the % refers to the signal ratio)
Procedure, shortened: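 HRE-bla ME-180 cells (beta-lactamase reporter under hypoxia response element) were plated at 2,000 cells/well in medium with 0.5% dialyzed FBS, rested 5 hrs, then given compounds in DMSO for 17 hrs at 37C, 5% CO2. Reporter induction was read with CCF4-AM FRET substrate.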

[11] = qHTS assay to identify small molecule agonists of H2AX - cell viability counter screen (AID 1224847; calls by dose curve; further: nearly all actives have a fitted effect of over 30% in size; further: potency means the concentration at half of the fitted maximal effect)
Procedure, shortened: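 Compounds tested at 15 concentrations were incubated 3 hr at 37C with wild-type CHO-K1 cells; cellular ATP-based luminescence (CellTiter-Glo) indicated viability.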

[12] = qHTS RealTime-Glo MT Cell Viability Assay in HepG2 cells - 24 hour (AID 1224867); further: nearly all actives have a fitted effect of over 50% in size
Procedure, shortened: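 HepG2 cells were seeded at 600 cells/well together with NanoLuc luciferase and a cell-permeant prosubstrate, preincubated 5 h at 37 C/5% CO2, then pin-dosed with compounds in DMSO. Nonlytic luminescence from viable cells was read at each time point.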

[13] = qHTS RealTime-Glo MT Cell Viability Assay in HEK293 cells - 32 hour (AID 1224868); further: nearly all actives have a fitted effect of over 50% in size; further: potency means the concentration at half of the fitted maximal effect
Procedure, shortened: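 HEK293 cells were seeded at 600 cells/well together with NanoLuc luciferase and cell-permeant prosubstrate, preincubated 5 h at 37 C/5% CO2, then given compound in DMSO by pintool. Luminescence from viable-cell prosubstrate reduction was read repeatedly over 40 h.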

[14] = A CellTox Green Cytotoxicity Assay to monitor cytotoxicity in HEK293 cells - 0 hour (AID 1224869); further: nearly all actives have a fitted effect of over 50% in size
Procedure, shortened: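 HEK293 cells premixed with CellTox Green dye were seeded at 600 cells/well and left 5 h at 37 C/5% CO2 before pin transfer of 23 nL compound in DMSO. Fluorescence from dye bound to dead-cell DNA was read during 40 h treatment.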

[15] = target: Luciferin 4-monooxygenase (Photinus pyralis) (UniProt P08659); assay: qHTS assay to identify small molecule inhibitors of firefly luciferase (AID 1224835); further: nearly all actives have a fitted effect of over 25% in size
Chain of Luciferin 4-monooxygenase (Photinus pyralis) (P08659 whole entry, looked up): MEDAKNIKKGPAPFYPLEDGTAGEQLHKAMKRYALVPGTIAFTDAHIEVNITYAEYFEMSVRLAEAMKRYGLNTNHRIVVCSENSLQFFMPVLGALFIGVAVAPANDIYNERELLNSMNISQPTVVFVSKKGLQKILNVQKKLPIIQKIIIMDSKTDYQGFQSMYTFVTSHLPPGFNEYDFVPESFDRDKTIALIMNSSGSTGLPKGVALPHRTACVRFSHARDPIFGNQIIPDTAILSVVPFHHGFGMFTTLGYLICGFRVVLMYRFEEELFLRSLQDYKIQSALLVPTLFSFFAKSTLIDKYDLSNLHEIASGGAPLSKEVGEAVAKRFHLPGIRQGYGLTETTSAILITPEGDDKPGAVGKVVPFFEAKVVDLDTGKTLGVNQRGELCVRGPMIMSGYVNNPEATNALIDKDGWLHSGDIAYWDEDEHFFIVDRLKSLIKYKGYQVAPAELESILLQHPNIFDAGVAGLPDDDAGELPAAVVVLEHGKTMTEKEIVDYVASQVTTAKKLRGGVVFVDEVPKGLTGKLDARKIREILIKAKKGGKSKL
Procedure, shortened: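 Inhibition of purified Photinus luciferase is measured by luminescence. Substrate levels (D-luciferin, ATP) sit at their KM values. Each compound is tested in a concentration series.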

[16] = qHTS assay to identify small molecule agonists of the estrogen related receptor (ERR) signaling pathway from Tox21 library (AID 1224849; calls by dose curve; further: nearly all actives have a fitted effect of over 15% in size); details: ERR reporter cell line, ONE-Glo luciferase, 18 h; at 92.4 µM (top of the series) unless noted
Procedure, shortened: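 ERR reporter cell line (NTP) seeded, rested 6 h at 37 C/5% CO2, then pinned with Tox21 compounds in DMSO. After 18 h at 37 C, ONE-Glo luciferase luminescence was read following 30 min at room temperature.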

[17] = qHTS RealTime-Glo MT Cell Viability Assay in HepG2 cells - 40 hour (AID 1224870); further: nearly all actives have a fitted effect of over 50% in size; further: potency means the concentration at half of the fitted maximal effect
Procedure, shortened: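 Real-time viability: cells seeded at 600 per well together with NanoLuc and cell-permeant prosubstrate, compounds added after 5 h incubation. Luminescence tracked at 0, 8, 16, 24, 32 and 40 h of exposure.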

[18] = qHTS assay to identify small molecule antagonists of the estrogen related receptor signaling pathway with the pleiotropic PPARgamma coactivator (PGC) from Tox21 10K library (AID 1224841; call rule not given here; further: potency means the concentration at half of the fitted maximal effect)
Procedure, shortened: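 PGC/ERR reporter cells were seeded at 2,000 cells/well and held 6 hours at 37 C/5% CO2 before pin-tool addition of compounds in DMSO. After 18 hours at 37 C, One-Glo was added and luminescence read after 30 minutes at room temperature.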

[19] = qHTS assay to identify small molecule antagonists of the estrogen related receptor (ERR) signaling pathway from Tox21 library (AID 1224848); further: nearly all actives have a fitted effect of over 50% in size; further: potency means the concentration at half of the fitted maximal effect
Procedure, shortened: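 Antagonist-mode screen of the Tox21 10K library in an NTP-provided ERR reporter cell line; 18 h compound exposure at 37 C, luminescence measured with ONE-Glo.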

[20] = qHTS assay to identify small molecule agonists of the estrogen related receptor signaling pathway with the pleiotropic PPARgamma coactivator (PGC) from Tox21 10K library (AID 1224842); further: nearly all actives have a fitted effect of over 15% in size
Procedure, shortened: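 Luminescence from One-Glo (30 min, room temperature) measured after PGC/ERR cells had 18 h at 37 C with pinned compound (23 nL in DMSO). Cells had been seeded at 2,000 per well and pre-incubated 6 h.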

SMILES | Potency [1] | Potency [2] | Potency [3] | Potency [4] | Potency [5] | Potency [6] | Potency [7] | Potency [8] | Potency [9] | outcome [10] | Potency [11] | Potency [12] | Potency [13] | Potency [14] | Potency [15] | activity change, positive = activation [16] | Potency [17] | Potency [18] | Potency [19] | Potency [20]
C=CC(=O)OC | inactive | inactive | inactive | inactive | inactive | inactive | inactive | inactive | inactive | inactive | inactive | inactive | inactive | inactive | – | – | – | – | – | –
CCCCC(CC)COP(=O)(Oc1ccccc1)Oc1ccccc1 (configuration not stated) | inactive | – | inactive | inactive | 27.3 µM (active) | – | 27.3 µM (active) | – | inactive | inactive | – | inactive | inactive | inactive | inactive | – | – | – | – | –
CC(O)(CS(=O)(=O)c1ccc(F)cc1)C(=O)Nc1ccc(C#N)c(C(F)(F)F)c1 (configuration not stated) | inactive | – | inactive | inactive | inactive | inactive | – | inactive | inactive | inactive | 41.6 µM (active) | – | – | inactive | inactive | -29.9% [at 42.5 µM] (inactive) | – | – | – | –
NC(=O)C(Cl)(Cl)Cl | inactive | inactive | inactive | inactive | inactive | inactive | inactive | inactive | inactive | inactive | inactive | inactive | inactive | inactive | – | – | inactive | – | – | –
CC(C)O.CC(C)O.OCCN(CCO)CCO.OCCN(CCO)CCO.[Ti] | inactive | – | inactive | inactive | – | – | inactive | inactive | inactive | inactive | – | inactive | inactive | inactive | inactive | – | inactive | – | – | –
O=S(=O)(Cl)c1ccccc1 | inactive | – | inactive | inactive | inactive | – | inactive | inactive | inactive | inactive | inactive | inactive | inactive | inactive | inactive | – | inactive | – | – | –
C[N+](C)(C)CCCl | inactive | – | inactive | – | – | inactive | inactive | inactive | inactive | inactive | inactive | inactive | – | inactive | inactive | 3.38% (inactive) | inactive | inactive | inactive | –
Cn1cc[n+](C)c1 (tested in a mixture with another compound) | inactive | – | inactive | inactive | – | inactive | inactive | – | inactive | inactive | inactive | inactive | inactive | inactive | inactive | – | inactive | – | – | –
CCn1cc[n+](C)c1 | inactive and 30.9 µM (active) | – | – | – | – | inactive and 55 µM (active) | – | inactive | inactive | inactive | inactive and 102 µM (active) | inactive | – | inactive | inactive | – | inactive and 44 µM (active) | – | – | –
O=C(CBr)OCc1ccccc1 | inactive | – | inactive | inactive | inactive | inactive | – | – | – | inactive | inactive | inactive | – | inactive | inactive | – | inactive | – | – | –
CCOP(=S)(OCC)SCn1nnc2ccccc2c1=O | 43.3 µM (active) | – | inactive | inactive | 24.3 µM (active) | – | inactive | – | – | inactive | – | inactive | 21.9 µM (active) | inactive | inactive | -48.2% (inactive) | inactive | – | 27.3 µM (active) | inactive
CC1Sc2c(C(=O)O)c(=O)c3cc(F)c(N4CCNCC4)cc3n21 (configuration not stated) | inactive | – | inactive | – | inactive | inactive | inactive | inactive | inactive | inactive | inactive | inactive | inactive | inactive | inactive | 11.7% [at 42.5 µM] (inactive) | inactive | inactive | inactive | inactive
CCCCC(O)(Cn1cncn1)c1ccc(Cl)cc1Cl (configuration not stated) | 54.4 µM (active) | – | 61.1 µM (active) | inactive | – | 54.4 µM (active) | – | – | inactive | inactive | 113 µM (active) | – | 38.9 µM (active) | inactive | inactive | -59.1% (inactive) | – | 48.5 µM (active) | – | inactive
